Laboratory results as given in PubChem BioAssay AID624336 (National Center for Advancing Translational Sciences (NCATS), 2012).
Inconclusive results are not listed. Calls of active or inactive are those of the source. Calls come from the whole dose curve; as a rule, active = well fitted curve in the direction sought with a large enough effect; inconclusive = small, poorly fitted or top-dose-only effect; inactive = flat fitted curve, though single readings scatter.

assay: Quantitative high throughput screen for delayed death inhibitors of the malarial parasite plastid: Hit Validation with Dd2 at 48 hr using Flow Cytometry; details: P. falciparum Dd2 growth, flow cytometry SYBR/MitoTracker; relative growth, lower = inhibition: at 50 µM (top of the series)
From the text: The goal of this screen is to discover new antimalarial compounds that act by inhibiting the development of the apicoplast organelle in the malarial parasite Plasmodium falciparum. Some antibiotics, such as azithromycin and tetracycline, are known to interfere with the apicoplast translational machinery, and have a potent antimalarial effect. […] We developed a cell-based quantitative high throughput screen that leverages this "delayed death" phenotype to enrich for compounds that target the apicoplast. To detect small molecules that cause the delayed death phenotype, erythrocytes infected with firefly luciferase-expressing parasites were incubated with compounds for either one or two generations, corresponding to 48 and 96 hours, respectively. Growth inhibition was detected by a decrease in luciferase activity. Compounds that inhibited parasite growth in the second generation at least five-fold more potently than in the first generation were defined as delayed death inducing. These compounds were selected for confirmatory screening using a flow cytometry based assay. This hit validation assay used the Dd2 cell line and measured at 48 hours. NIH Molecular Libraries Probe Production Network [MLPCN] NIH Chemical Genomics Center [NCGC] MLPCN Grant: R21 NS059500 Assay Provider: David Fidock and Eric Ekland, Columbia University
Test compounds were diluted in 20 microliters of complete media (RPMI 1640 with 0.5% w/v Albumax (GIBCO), 24 mM sodium bicarbonate (Sigma) and 10 ug/mL gentamycin (Gibco)) in clear 384-well plates (Greiner). All liquid handling was conducted using a Bio Tek Precision 2000 pipetting system. Twenty microliters of infected erythrocytes, 0.2% parasitemia (for 48 hour time points) or 0.1% parasitemia (for 96 hour time points) were added to the compound dilutions (1% hematocrit, final concentration; 40 microliters, total culture volume). The assay plates were incubated for 48 hours, or 96 hours, at 37 masculine C in a humidified chamber (Billups- Rothenberg, Del Mar, CA, USA), gassed with 5%CO2/5%O2/ 90%N2. After one generation (48 hours), 5 microliters of culture were harvested and transferred to a second 384 well plate for fluorescent staining. Samples were stained with 30 microliters of 2 x SYBR Green I (Invitrogen) and 150nM MitoTracker Deep Red (Invitrogen) diluted in 0.9% NaCl, 0.2% dextrose (Baxter) supplemented with 2.5% Fetal Calf Serum (Gibco) (saline/FCS). Mature erythrocytes lack nuclei and mitochondria, therefore only parasitized erythrocytes retain the SYBR Green I and MitoTracker Deep Red. After 30 minutes at 37 masculine C, the stained cells were diluted in an additional 60 microliters of saline/FCS. The samples were harvested directly from the 384 well plate using a Hypercyt High Capacity Flow Platform (Intellicyt) paired with a C6 Flow Cytometer (Accuri). The flow cytometry files were analyzed using FlowJo software (FlowJo).

| SMILES | Potency | relative growth, lower = inhibition |
| --- | --- | --- |
| CCCCN(CCCNC(=O)C1CCN(C(=O)c2cc3sccc3n2C)CC1)Cc1ccccc1 | 3.62 µM (active) |  |
| Cc1ccc(-n2c(-c3ccc(Cl)cc3)c[n+]3c2CCC3)cc1 | 2.64 µM (active) |  |
| Cc1ccc(S(=O)(=O)Nc2ccc(C(=O)Nc3ccncc3)cc2)cc1 |  | 0.257 (active) |
| CCOC(=O)c1ccc2c(c1)n(CC)c(/C=C/N(C)c1ccccc1)[n+]2CC | 2.08 µM (active) |  |
| Clc1ccc(-c2c[n+](Cc3ccc(Cl)cc3Cl)c3n2CCCCC3)cc1 | 5.44 µM (active) |  |
| CCOc1ccc(NC(=O)C[n+]2ccc(N(C)C)cc2)cc1 | 2.57 µM (active) |  |
| O=C(CSc1ccc(-c2cccnc2)nn1)Nc1ccccc1C(F)(F)F | 8.74 µM (active) |  |
| CCCc1cc(=O)oc2cc(OC(C)C(=O)NCc3ccccn3)c(Cl)cc12 (stereo unspecified) | 20.8 µM (active) |  |
| CO[C@@H]1[C@@H](OC2OC(C)C(OC3CC(C)(O)C(OC(=O)CC(C)C)C(C)O3)C(N(C)C)C2O)[C@@H](CC=O)C[C@@H](C)C(=O)/C=C\C2O[C@H]2C[C@@H](C)OC(=O)C[C@H]1OC(C)=O (stereo partly specified) | 1.04 µM (active) |  |
| N#Cc1cccc(NC(=O)Cn2c3[n+](c4ccc(C(F)(F)F)cc42)CCCCC3)c1 | 26.1 µM (active) |  |
| COCCNC(=O)c1cccc(OC2CCN(Cc3cccc(SC)c3)CC2)c1 | inactive |  |
| CCCCOc1ccc(N2C(N)=NC(N)=NC23CCCCC3)cc1 | 23 µM (active) |  |
| Brc1cccc(OCCCCN2CCCCC2)c1 | 2.36 µM (active) |  |
| Cc1sc2nc[nH]c(=O)c2c1-c1ccc(Cl)cc1 | 31.7 µM (active) |  |
| COc1cccc(CN2CCN(c3nc4nonc4nc3N3CCCCC3)CC2=O)c1 | 14 µM (active) |  |
| c1csc(CNc2ncnc3nc[nH]c23)c1 | inactive |  |

| SMILES | Potency | relative growth, lower = inhibition |
| --- | --- | --- |
| CN(C)c1ccc(CN(C(=O)c2ccccc2Br)C2CCS(=O)(=O)C2)cc1 (stereo unspecified) | 9.14 µM (active) |  |
| COc1ccccc1N1CCN(CCC(=O)Nc2ccc(F)cc2)CC1 |  | 0.587 (active) |
| O=C(Nc1ccccc1N1CCOCC1)c1cccc(S(=O)(=O)N2CCOCC2)c1 | 14.7 µM (active) |  |
| Cc1c(F)c(N2CCNC(C)C2)cc2c1c(=O)c(C(=O)O)cn2C1CC1 (stereo unspecified) | 4.14 µM (active) |  |
| CCCCN(CCCNC(=O)c1ccc(CS(=O)(=O)c2ccc(OC)cc2)o1)Cc1ccccc1 | 6.24 µM (active) |  |
| CCCc1c(CC)c(=N)c2ccccc2n1C |  | 0.187 (active) |
| COc1ccc2c(ccc[n+]2CC(=O)c2ccccc2)c1 | 7 µM (active) |  |
| Cc1ccc(CN2CCC(n3nccc3NC(=O)c3ccccc3C)CC2)o1 | 2.38 µM (active) |  |
| CN(C)S(=O)(=O)c1cc(NC(=O)C2=COCCO2)ccc1Cl |  | 1.39 (active) |
| CCOc1ccc(S(=O)(=O)Nc2cc(S(=O)(=O)N(CC)CC)ccc2N2CCCC2)cc1 |  | 0.264 (active) |
| O=C(CNC(=O)C1CCCCC1)OC(C(=O)c1ccccc1)c1ccccc1 (stereo unspecified) | inactive |  |
| COc1ccc(NC(=S)N2CCC(Cc3ccccc3)CC2)cc1OC | 10.8 µM (active) |  |
| COc1cc(C(C)=O)ccc1OCC(O)CN1CCN(c2cc(C)cc(C)c2)CC1 (stereo unspecified) | inactive |  |
| CCC(=O)OC1C(N(C)C)CC(C)O[C@H]1O[C@H]1[C@H](C)[C@@H](O[C@H]2CC(OC)[C@@H](O)C(C)O2)[C@H](C)C(=O)O[C@@H](CC)[C@](C)(O)[C@@H](O)[C@H](C)C(=O)[C@@H](C)C[C@]1(C)O (stereo partly specified) | 34.1 µM (active) |  |
| CC1=Nc2cc(C(=O)N3CCCC3)ccc2Sc2ccc(C)cc21 |  | 0.214 (active) |
